SMILES strings stand for the structures. Where “and” joins values, the source holds several entries; their conditions need not be identical. Identical values can stand only once. Out of some 340,000 compounds screened, about 260 (0.076%) were called active.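 Rule for the calls: active = highest replicate inhibition at or above 60% at 9 µM, even if other replicates fall short; inactive = all replicates below 60% inhibition.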 The sample as a whole holds a higher share of actives than the screen did.

This assay deals with Kaposi's sarcoma herpesvirus LANA C-terminal domain (residues 932-1162) DNA binding. Briefly: inhibitors of KSHV C-LANA binding to DNA, primary screen, biochemical, fluorescence polarization, FAM-LBS DNA, MBP-C-LANA, single point (AID 504423).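 Note: 0% = neutral control wells and 100% = 4 µM acridine orange control.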 As to conditions: at 9 µM, stronger effect = higher value.
`CC(=O)Oc1cc2c(C(=O)NCCN3CCOCC3)c(C)oc2c2ccccc12`: the inhibition (commonly the change of the read-out against control, counted positive when it falls) is -0.716% (inactive).
For `COC(=O)Cn1c(=NC(=O)CSCC(=O)Nc2cc(C)on2)sc2ccccc21` the value was 1.43% (inactive); for `O=C(Nc1c(Br)cc2c(c1Br)Cc1ccccc1-2)C(F)(F)F`, -0.671% (inactive); for `Cc1c(N=Nc2ccc(N(C)C)cc2)c(=O)n(-c2ccccc2)n1C`, -5.21% (inactive).
Take `COC(=O)c1ccc([C@@H](O)[C@H](C)C(=O)CC(=O)OC(C)(C)C)cc1`: the inhibition is 2.15% (inactive).
For `O=C(NC(=S)N1CCCCC1c1cccnc1)c1ccccc1` (configuration not stated) the value was 1.24% (inactive); for `CCOC(=O)C1=C(O)/C(=C/c2cc(C)n(-c3ccccc3)c2C)N=C1C`, 73.6% (active).
Turning to `CCOc1ccc(N(CC)S(=O)(=O)c2cccc3nsnc23)cc1`, the inhibition was 3.87% (inactive).
Regarding `O=C(c1ccc(=O)oc1)N1CCC(C(O)(c2ccccc2)c2ccccc2)CC1`, the inhibition was 1.16% (inactive).
As to `COc1ccccc1CNS(=O)(=O)c1cc(C(=O)NCc2ccccn2)c(Cl)cc1Cl`, the inhibition was 2.38% (inactive).
As to `O=C(CN(c1ccc2c(c1)OCCO2)S(=O)(=O)c1ccccc1)Nc1ccc2c(c1)OCO2`, the inhibition is -0.247% (inactive).
As for `CC(=O)Nc1ccc(S(=O)(=O)N(C)CC(=O)NCCC2=CCCCC2)cc1`, the inhibition is 0.609% (inactive).
As for `Cn1c(N2CCOCC2)c(C=O)c2ccccc21`, the inhibition is 0.207% (inactive).
Regarding `COCCCNC(=O)C1CC(=O)N(c2ccc(C)cc2)C1` (configuration not stated), the inhibition is 0.062% (inactive).
For `O=C(Cc1ccc(S(=O)(=O)N2CCOCC2)s1)Nc1ccc(Br)c(C(F)(F)F)c1`, the inhibition is -0.373% (inactive).
The result for `O=S(=O)(c1ccc(-c2ccccc2)cc1)N1CCCC1` reads 1.28% (inactive); that for `O=C(CN1CCSCC1)N/N=C/c1ccc(F)cc1F`, -0.674% (inactive); that for `C=CCN(Cc1nc(-c2cc(OC)c3c(c2)OCO3)oc1C)C1CCS(=O)(=O)C1` (configuration not stated), -0.881% (inactive).
`COc1ccc(/C=N/NC(=O)Cn2cc(C(F)(F)F)ccc2=O)cc1`: the inhibition is 0.0809% (inactive).
As for `CCC(CC)c1nnc(NC(=O)C2CCN(C(=O)c3ccco3)CC2)s1`, the inhibition was 0.307% (inactive).
The result for `COC(=O)Cc1c(-c2[nH]c3ccccc3c2CC(=O)OC)[nH]c2ccccc12` reads 1.73% (inactive); that for `CCOc1ccc(NC(=O)c2cccc3c2C(=O)N(CC2CCCO2)C3)cc1` (configuration not stated), -0.819% (inactive).
On to `COc1ccc(CNCCCO)cc1OC`, for which the inhibition is 0.662% (inactive).
`CCC1CCCCN1CCNC(=O)c1[nH]c(C)c(C(C)=O)c1C` (configuration not stated): the inhibition is 5.48% (inactive).
Turning to `Oc1ccc(-c2nc3ccccc3nc2-c2ccc(O)cc2O)c(O)c1`, the inhibition was 2.95% (inactive).
For `CCCn1c(N)c(C(=O)CSc2nnc(-c3cccnc3)n2-c2ccc(C)cc2C)c(=O)[nH]c1=O` the value was 0.224% (inactive).
As for `CCOc1ccc(CN2CCC(n3nccc3NC(=O)C3CC3)CC2)cc1CO`, the inhibition is 1.61% (inactive).
Regarding `Cc1cccn2c(CNCC(C)Oc3cccnc3)c(C(=O)N3CCOCC3)nc12` (configuration not stated), the inhibition was -1.19% (inactive).
On to `COc1ccccc1N1CCN(Cc2ccc(OC)c3ccccc23)CC1`, for which the inhibition was -3.69% (inactive).
On to `CCOc1cc(C(=O)Nc2c(C)ccc3nsnc23)cc(OCC)c1OCC`, for which the inhibition was -1.85% (inactive).
Regarding `CN(C)/C=C(/C(=O)c1ccccc1Cl)S(C)(=O)=O`, the inhibition was 0.122% (inactive).
As to `Cc1cc(/C=N/NC(=O)CC2(C)OCCO2)c(C)n1-c1ccc(Cl)c(Cl)c1`, the inhibition was 0.73% (inactive).
For `CN1CCC2(CC1)NC(=O)NC2=O` the value was 0.656% (inactive); for `CCCCN(CCCC)CCCNC(=O)CN1C(=O)COc2ccc(S(=O)(=O)N3CCC(C)CC3)cc21`, 0.15% (inactive); for `Cc1ccc(OCCNC(=O)c2cccc(S(=O)(=O)N3CCN(Cc4ccccc4)CC3)c2)cc1`, -0.305% (inactive).
Regarding `CN(CCOc1ccc(CC2SC(=O)NC2=O)cc1)c1ccccn1` (configuration not stated), the inhibition is 14.3% (inactive) and -2.59% (inactive).
Regarding `CCOC(=O)c1sc(/N=C/Nc2nc(C)c(C(=O)OCC)s2)nc1C`, the inhibition is -0.364% (inactive).

The values above are taken from PubChem BioAssay AID504423 (Broad Institute, 2011).
